Structures are written as SMILES. Results filed as inconclusive are left out. Entries that show only a call come without a potency. Values without a mark were called inactive. The source made the active and inactive calls. The call rests on the fitted dose curve; in most records, active means well fitted activation curve with a large enough effect in the repeat runs; inconclusive means weak or mixed curves; inactive means flat fitted curve, though single readings scatter.

The results in this text go back to PubChem BioAssay (Tox21).

This test can be described thus: Caspase-3/7 induction in HepG2 cells by small molecules, qHTS assay (AID 1346978). Further: nearly all actives have a fitted effect of over 15% in size. As to conditions: HepG2 caspase-3/7 activation, Caspase-Glo luminescence, 17 h; series mostly up to 92.4 µM. The source says:
National Center for Advancing Translational Sciences [NCATS] NIH Chemical Genomics Center [NCGC] U.S. Environmental Protection Agency [EPA] National Institutes of Environmental Health Sciences [NIEHS] National Toxicology Program [NTP] Assay overview: Apoptosis is a process of programmed cell death and plays a central role in the development of multicellular organisms. It is a highly regulated process and induces cell death by activating caspases, which are the members of cysteine aspartic acid-specific protease (caspase) family. Caspases involved in apoptosis are classified by their mechanism of action as initiator caspases (caspase-2, -8, -9 and -10) and executioner caspases (caspase-3, -6, and -7). Inhibition of apoptosis results in number of cancers, autoimmune diseases, inflammatory diseases and viral infection. To identify small molecule compounds that induce apoptosis, a homogeneous, luminescent Caspase-Glo 3/7 assay was used. Wild type HepG2 cells were used to screen Tox21 libraries for identifying caspase-3/7 activity inducers.
Assay Protocol Summary: HepG2 cells were dispensed at 2,000 per well in 5uL of culture medium into white solid bottom 1536-well plates (Corning Life Sciences, Corning, NY) using a Multidrop Combi (Thermo Scientific, Waltham, MA) dispenser. The assay plates were incubated at 37 C and 5% CO2 for 5hr, and then 23nL of compounds dissolved in DMSO and positive control were transferred using a Pintool station (Wako, San Diego, CA). The assay plates were incubated at 37C and 5% CO2 for 17hr. For caspase-3/7 activity read, 4uL of Caspase-Glo 3/7 reagent (Promega Corporation, Madison, WI) was added to each well of the assay plates using Flying Reagent Dispenser (FRD, Aurora Discovery, San Diego, CA) and incubated the assay plates at room temperature for 30min. The luminescence signal was quantified using a ViewLux plate reader (Perkin Elmer, Shelton, CT).
In general terms: qHTS replaces the single test concentration by a dilution series.
For `Oc1cn2c(n1)Nc1ccc(Cl)c(Cl)c1C2`, the caspase activation is 0.135% [at 19 µM].

With `CCCC(=O)C(C)=O`, the Potency result is “inactive”.

Turning to `CN(C)C(=O)CNC(=O)Cc1ccccc1`, the Potency result was “inactive”.

For `CCC(C=O)CC`, the Potency result was “inactive”.

Turning to `C[C@@H](Oc1ccc(CNC(=O)c2cccnc2Oc2ccc3c(c2)OCO3)c(F)c1)C(=O)O`, the Potency result was “inactive”.

With `CCCCCCN`, the Potency entry was “inactive”.

On to `CCNC(=O)C1CC(C)CCC1C(C)C` (stereo not given), for which the Potency result was “inactive”.

For `O=C(OCC(O)CO)c1ccccc1Nc1ccnc2c(C(F)(F)F)cccc12` (stereo not given), the Potency entry is “inactive”.

As to `Cc1cccc(C)c1NC(=O)c1ccccc1C(=O)O`, the Potency entry is “inactive”.

With `Cc1c(I)c(=O)n(-c2ccccc2)n1C`, the Potency result was “inactive”.

Take `COc1ccc2c(c1OC)C(=O)O[C@@H]2[C@H]1c2c(cc3c(c2OC)OCO3)CCN1C`: the Potency result is “inactive”.

Consider `CCCCOCCOC(=O)COc1nc(Cl)c(Cl)cc1Cl`, for which the Potency entry was “inactive”.

`COCCOCCOCCOCCO`: the Potency result is “inactive”.

As for `NS(=O)(=O)c1cc2c(cc1Cl)CN(C1CCCCC1)C2=O`, the Potency result was “inactive”.

As for `CC(C)(C)c1cc(CCC(=O)NN)cc(C(C)(C)C)c1O`, the Potency result is “inactive”.

Take `O=C(O)c1ccc(Cl)cc1Cl`: the Potency entry is “inactive”.

`COc1ccc(OC)c(Cl)c1`: the Potency entry is “inactive”.

On to `CCCCCCCC/C=C\CCCCCCCC(=O)OCCCC`, for which the caspase activation was 0.919% [at 19 µM].

On to `CC(=O)N[C@@H](CCC(=O)O)C(=O)O`, for which the Potency entry was “inactive”.

For `CC(C)CCCCOC(=O)c1ccccc1C(=O)OCCCCC(C)C`, the Potency entry is “inactive”.

Consider `CNC(=O)[C@H]1O[C@@H](n2cnc3c(NCc4cc(Cl)ccc4OCc4cc(C)no4)ncnc32)[C@H](O)[C@@H]1N`, for which the Potency result is “inactive”.

In the case of `CC(N)C(=O)OC(C)(C)Cc1ccc(Cl)cc1` (stereo not given), the Potency entry was “inactive”.

For the molecule `CCCCCCCCC(=O)Cl`, the Potency entry was “inactive”.

For `Nc1ccc(S(=O)(=O)Nc2ccc(Cl)nn2)cc1`, the Potency entry is “inactive”.

Take `CNS(=O)(=O)CCc1ccc2[nH]cc(C3CCN(C)CC3)c2c1`: the Potency result is “inactive”.

Take `c1ccc2c(c1)ccc1c3ccccc3ccc21`: the Potency entry was “inactive”.

Take `C=CC(OCC)OCC`: the Potency result was “inactive”.

`COc1ccc(C2CNC(=O)C2)cc1OC1CCCC1` (stereo not given): the Potency result is “inactive”.

Turning to `O=C(O)C(=O)Cc1ccccc1`, the Potency result was “inactive”.

Regarding `CC(=O)NCCCCCC(=O)O`, the Potency entry is “inactive”.

Take `CC(C)N(c1ccccc1)C(C)C`: the Potency entry is “inactive”.

For `CN(C)CCOCCO`, the Potency entry was “inactive”.

Turning to `CCN(C)C(=O)Oc1cccc([C@H](C)N(C)C)c1`, the Potency result was “inactive”.

In the case of `CCn1ccc(NS(=O)(=O)c2ccc(N)cc2)nc1=O`, the Potency result is “inactive”.

`COc1ccc2c(c1)C(=O)N(CCc1ccc(S(=O)(=O)NC(=O)NC3CCCCC3)cc1)C(=O)C2(C)C`: the Potency result was “inactive”.

As for `O=C1c2ccccc2C(=O)N1CCl`, the Potency entry is “inactive”.

With `CCCOC(OCCC)OCCC`, the Potency entry is “inactive”.

In the case of `Nc1ccc2cc(S(=O)(=O)O)cc(O)c2c1`, the Potency result was “inactive”.

As to `CC(=O)Nc1ccc(S(=O)(=O)Nc2ccc([N+](=O)[O-])cc2)cc1`, the Potency result is “inactive”.

As to `CCCCNC1CC(C)(C)NC(C)(C)C1`, the Potency result was “inactive”.
